Measured values: PubChem BioAssay (NCATS)
Records with an inconclusive call do not appear. A call without a number means that no potency is given here. Active and inactive are the calls of the source. Unless noted, calls follow the shape of the dose curve; as a rule, active = well fitted curve in the direction sought with a large enough effect; inconclusive = small, poorly fitted or top-dose-only effect, or another doubt; inactive = no such curve, though single readings can be large; an effect the other way counts as inactive or inconclusive.

Tested on: not listed separately
Test: qHTS for differential inhibitors of proliferation of Plasmodium falciparum line Dd2 (AID 1882); also: nearly all actives have a fitted effect of over 65% in size; also: potency is read from the fitted curve at half-maximal effect
Details: Potency: Plasmodium falciparum Dd2 proliferation inhibition; series mostly up to 28.7 µM
Procedure, shortened: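 RBC culture, 0.3% parasitemia / 2.5% Hct final; cpd added by pin tool in DMSO; 72 h, 37 C, 5% CO2; lysis buffer + SYBR Green I, o/n RT dark; FI 485/535; norm. to artemisinin 0.29 uM and DMSO.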

Row | SMILES | Potency
1 | C[N+](C)(C)CCCCCCCCCC[N+](C)(C)C | 10 µM (active)
2 | CC[C@H]1CN2CCc3cc(OC)c(OC)cc3[C@@H]2C[C@@H]1C[C@H]1NCCc2cc(OC)c(OC)cc21 | 0.112 µM (active)
3 | O=C(O)c1nn(Cc2ccc(Cl)cc2Cl)c2ccccc12 | inactive
4 | CC(N)C(=O)OC(C)(C)Cc1ccc(Cl)cc1 (stereo unspecified) | 5.62 µM (active)
5 | CCCCCCCCC(=O)NCc1ccc(O)c(OC)c1 | inactive
6 | COC(=O)C1=CCCN(C)C1 | inactive
7 | COc1ccc(C(=O)N2CCCC2=O)cc1 | inactive
8 | NC(=O)CN1CCCC1=O | inactive

Tested on: not listed separately
Test: qHTS for differential inhibitors of proliferation of Plasmodium falciparum line W2 (AID 1883);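 also: parasites grown with compound for 72 h before lysis and staining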; also: potency is read from the fitted curve at half-maximal effect
Details: Potency: Plasmodium falciparum W2 proliferation inhibition; series mostly up to 28.7 µM

Row | SMILES | Potency
9 | C[N+](C)(C)CCCCCCCCCC[N+](C)(C)C | 0.562 µM (active)
11 | NC(N)=NC(=O)c1nc(Cl)c(N)nc1N | 8.91 µM (active)
12 | O=C(O)c1nn(Cc2ccc(Cl)cc2Cl)c2ccccc12 | inactive
13 | O=C1CC2(CCCC2)CC(=O)N1CCCCN1CCN(c2ncccn2)CC1 | 10 µM (active)
14 | Cc1cc(C(C)(C)C)cc(C)c1CC1=NCCN1 | 5.62 µM (active)
15 | CC(N)C(=O)OC(C)(C)Cc1ccc(Cl)cc1 (stereo unspecified) | 1.41 µM (active)
16 | COc1ccc(C(=O)N2CCCC2=O)cc1 | inactive
17 | c1ccc2nc(N3CCNCC3)ccc2c1 | 7.08 µM (active)
18 | CNC(=O)Oc1ccc2c(c1)[C@]1(C)CCN(C)[C@@H]1N2C | 7.08 µM (active)
19 | NC(N)=N/N=C/c1c(Cl)cccc1Cl | 3.98 µM (active)
20 | COC(=O)C1=C(C)NC(C)=C(C(=O)OC)C1c1ccccc1[N+](=O)[O-] | 12.6 µM (active)
21 | NC(=O)CN1CCCC1=O | inactive

Tested on: not listed separately
Test: qHTS for differential inhibitors of proliferation of Plasmodium falciparum line HB3 (AID 1886);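 also: parasites grown with compound for 72 h before SYBR Green readout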; also: potency is read from the fitted curve at half-maximal effect
Details: Potency: Plasmodium falciparum HB3 proliferation inhibition; series mostly up to 28.7 µM

Row | SMILES | Potency
22 | C[N+](C)(C)CCCCCCCCCC[N+](C)(C)C | 1.78 µM (active)
23 | CC[C@H]1CN2CCc3cc(OC)c(OC)cc3[C@@H]2C[C@@H]1C[C@H]1NCCc2cc(OC)c(OC)cc21 | 0.112 µM (active)
24 | NC(N)=NC(=O)c1nc(Cl)c(N)nc1N | 10 µM (active)
25 | O=C(O)c1nn(Cc2ccc(Cl)cc2Cl)c2ccccc12 | inactive
26 | CC(N)C(=O)OC(C)(C)Cc1ccc(Cl)cc1 (stereo unspecified) | 14.1 µM (active)
27 | CCCCCCCCC(=O)NCc1ccc(O)c(OC)c1 | inactive
28 | COC(=O)C1=CCCN(C)C1 | inactive
29 | COc1ccc(C(=O)N2CCCC2=O)cc1 | inactive
30 | c1ccc2nc(N3CCNCC3)ccc2c1 | inactive
31 | CNC(=O)Oc1ccc2c(c1)[C@]1(C)CCN(C)[C@@H]1N2C | 5.01 µM (active)
32 | NC(N)=N/N=C/c1c(Cl)cccc1Cl | 6.31 µM (active)
33 | NC(=O)CN1CCCC1=O | inactive

Tested on: not listed separately
Test: qHTS Assay for Identification of Small Molecule Inducers of Hypoxia Response (AID 2120; active = well fitted curve in the direction sought with a large enough effect in the signal ratio, with a control signal flat, not every such curve was filed as active; the % refers to the signal ratio)
Details: hypoxia response reporter cells, beta-lactamase ratio readout; series mostly up to 104 µM
Procedure, shortened: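 HRE-bla ME-180, 2500 cells/well, 0.5% dialyzed FBS medium; cpd titration, 17 h 37 degrees C; CCF4 2.5 h RT; Ex 405, Em 460/530 ratio -> %Activity, AC50.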

Row | SMILES | outcome
34 | CNC(=O)Oc1cccc2ccccc12 | inactive
35 | Oc1c(Br)cc(Br)cc1Br | inactive
36 | C[C@@H]1C[C@@H]([C@H](O)CC2CC(=O)NC(=O)C2)C(=O)[C@@H](C)C1 | inactive
37 | CN(C)C(=S)SSC(=S)N(C)C | inactive
38 | COP(=O)(OC)OC=C(Cl)Cl | inactive

Target: Ferritin light chain (Equus caballus) (UniProt P02791)
Sequence (P02791 2-175 limits assumed): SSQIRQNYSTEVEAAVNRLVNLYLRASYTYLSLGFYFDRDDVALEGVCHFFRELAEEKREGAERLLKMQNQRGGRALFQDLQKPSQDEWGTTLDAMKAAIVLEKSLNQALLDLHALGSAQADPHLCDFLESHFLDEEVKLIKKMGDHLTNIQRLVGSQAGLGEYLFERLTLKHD
Test: qHTS Validation Assay for Identification of Novel General Anesthetics (AID 2323)
Details: horse apoferritin, anesthetic-site fluorescent probe displacement; series mostly up to 76.9 µM
Procedure, shortened: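 Apoferritin from horse spleen (10 uM) was mixed with 1-aminoanthracene at 50% saturation in PBS, then compounds were added. After 10 min at room temperature, fluorescence was read (ex 380 nm, em 535 nm) and normalized to free-probe and complex controls.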

Row | SMILES | outcome
39 | C[N+](C)(C)CCCCCCCCCC[N+](C)(C)C | inactive
40 | NC(N)=NC(=O)c1nc(Cl)c(N)nc1N | inactive
41 | Brc1c(NC2=NCCN2)ccc2nccnc12 | inactive
42 | O=C(O)c1nn(Cc2ccc(Cl)cc2Cl)c2ccccc12 | inactive
43 | CC(N)C(=O)OC(C)(C)Cc1ccc(Cl)cc1 (stereo unspecified) | inactive
44 | COC(=O)C1=CCCN(C)C1 | inactive
45 | COc1ccc(C(=O)N2CCCC2=O)cc1 | inactive
46 | c1ccc2nc(N3CCNCC3)ccc2c1 | inactive
47 | NC(=O)CN1CCCC1=O | inactive

Target: ATP-dependent DNA helicase Q1 (Homo sapiens) (UniProt P46063)
Sequence (P46063 whole entry, looked up): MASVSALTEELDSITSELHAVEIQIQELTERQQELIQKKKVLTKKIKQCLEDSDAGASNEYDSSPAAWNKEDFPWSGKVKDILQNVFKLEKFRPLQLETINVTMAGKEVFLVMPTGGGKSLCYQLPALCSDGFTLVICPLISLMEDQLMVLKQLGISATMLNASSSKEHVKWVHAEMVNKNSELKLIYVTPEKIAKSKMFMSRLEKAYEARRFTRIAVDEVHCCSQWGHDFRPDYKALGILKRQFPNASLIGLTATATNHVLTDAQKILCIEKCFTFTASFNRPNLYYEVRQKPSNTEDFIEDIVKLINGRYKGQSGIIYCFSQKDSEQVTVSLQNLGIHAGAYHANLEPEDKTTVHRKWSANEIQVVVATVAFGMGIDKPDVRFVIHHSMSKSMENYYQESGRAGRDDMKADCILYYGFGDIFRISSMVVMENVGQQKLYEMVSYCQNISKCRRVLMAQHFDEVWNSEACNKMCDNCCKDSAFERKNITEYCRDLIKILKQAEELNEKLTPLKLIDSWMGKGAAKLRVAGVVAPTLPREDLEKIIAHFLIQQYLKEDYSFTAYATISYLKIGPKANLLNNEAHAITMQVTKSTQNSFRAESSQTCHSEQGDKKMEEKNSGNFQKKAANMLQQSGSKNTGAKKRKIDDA
Test: qHTS Validation Assay for Inhibitors of RecQ-Like Dna Helicase 1 (RECQ1) (AID 2353)
Details: recombinant RECQ1 helicase DNA unwinding assay; series mostly up to 25.6 µM
Procedure, shortened: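 RECQ1T1 50 nM; forked duplex (20 bp + 30-nt ss tails) 200 nM, ATP 2 mM final; pH 8.0, 2 mM MgCl2, 2.5 ug/ml poly(dI-dC); 15 min compound preincubation; discontinuous kinetic read over 2 h at RT.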

Row | SMILES | outcome
48 | O=C(O)c1nn(Cc2ccc(Cl)cc2Cl)c2ccccc12 | inactive
49 | CC(N)C(=O)OC(C)(C)Cc1ccc(Cl)cc1 (stereo unspecified) | inactive
50 | CCCCCCCCC(=O)NCc1ccc(O)c(OC)c1 | inactive
51 | COC(=O)C1=CCCN(C)C1 | inactive
52 | COc1ccc(C(=O)N2CCCC2=O)cc1 | inactive
53 | c1ccc2nc(N3CCNCC3)ccc2c1 | inactive
54 | NC(=O)CN1CCCC1=O | inactive

Target: RecQ-like DNA helicase BLM (Homo sapiens) (UniProt P54132)
Sequence (P54132 whole entry, looked up): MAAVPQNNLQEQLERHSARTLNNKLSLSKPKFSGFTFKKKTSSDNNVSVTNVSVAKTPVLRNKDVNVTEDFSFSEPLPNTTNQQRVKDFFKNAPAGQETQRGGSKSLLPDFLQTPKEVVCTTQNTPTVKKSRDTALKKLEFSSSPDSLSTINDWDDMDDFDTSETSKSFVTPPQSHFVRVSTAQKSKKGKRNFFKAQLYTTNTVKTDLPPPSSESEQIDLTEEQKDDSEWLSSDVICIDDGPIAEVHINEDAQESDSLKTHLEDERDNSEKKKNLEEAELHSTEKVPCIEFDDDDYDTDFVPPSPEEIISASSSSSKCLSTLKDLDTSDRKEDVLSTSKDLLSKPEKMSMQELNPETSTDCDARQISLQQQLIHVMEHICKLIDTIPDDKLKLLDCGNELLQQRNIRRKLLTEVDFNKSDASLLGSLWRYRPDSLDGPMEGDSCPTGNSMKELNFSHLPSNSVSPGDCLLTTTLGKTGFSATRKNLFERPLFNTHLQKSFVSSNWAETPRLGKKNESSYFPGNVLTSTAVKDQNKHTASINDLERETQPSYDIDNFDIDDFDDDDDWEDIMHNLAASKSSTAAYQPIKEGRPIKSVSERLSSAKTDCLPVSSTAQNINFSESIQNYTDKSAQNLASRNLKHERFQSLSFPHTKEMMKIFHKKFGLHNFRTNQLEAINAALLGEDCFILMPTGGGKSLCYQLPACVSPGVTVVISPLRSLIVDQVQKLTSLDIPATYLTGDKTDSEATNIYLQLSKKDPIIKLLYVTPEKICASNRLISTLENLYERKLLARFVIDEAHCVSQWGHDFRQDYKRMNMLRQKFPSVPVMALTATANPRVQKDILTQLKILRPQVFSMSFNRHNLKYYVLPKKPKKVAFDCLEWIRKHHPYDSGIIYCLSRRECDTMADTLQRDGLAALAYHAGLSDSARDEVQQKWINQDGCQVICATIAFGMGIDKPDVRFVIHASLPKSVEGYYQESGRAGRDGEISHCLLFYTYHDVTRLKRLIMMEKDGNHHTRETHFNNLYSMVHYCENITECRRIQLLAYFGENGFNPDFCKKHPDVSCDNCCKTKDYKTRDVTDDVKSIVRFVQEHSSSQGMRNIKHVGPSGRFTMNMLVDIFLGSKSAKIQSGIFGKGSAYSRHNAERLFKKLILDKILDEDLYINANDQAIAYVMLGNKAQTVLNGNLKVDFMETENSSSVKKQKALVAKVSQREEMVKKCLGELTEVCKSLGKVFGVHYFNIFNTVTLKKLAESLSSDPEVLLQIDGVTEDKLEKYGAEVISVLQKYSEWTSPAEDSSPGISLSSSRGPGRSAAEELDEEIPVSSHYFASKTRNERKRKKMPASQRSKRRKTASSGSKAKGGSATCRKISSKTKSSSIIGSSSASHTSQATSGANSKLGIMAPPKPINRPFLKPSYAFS
Test: qHTS Validation Assay for Inhibitors of Bloom's syndrome helicase (BLM) (AID 2364)
Details: BLM helicase DNA unwinding, fluorescence, in vitro; series mostly up to 57.1 µM
Procedure, shortened: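 50 nM BLM preincubated 15 min at room temperature with compound in pH 8.0 Tris buffer containing 2.5 ug/ml poly(dI-dC); started with 200 nM TAMRA/BHQ-2 forked duplex and 2 mM ATP (final). Unwinding read as TAMRA fluorescence increase, two reads 2 h apart.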

Row | SMILES | outcome
55 | NC(N)=NC(=O)c1nc(Cl)c(N)nc1N | inactive
56 | O=C(O)c1nn(Cc2ccc(Cl)cc2Cl)c2ccccc12 | inactive
57 | CC(N)C(=O)OC(C)(C)Cc1ccc(Cl)cc1 (stereo unspecified) | inactive
58 | c1ccc2nc(N3CCNCC3)ccc2c1 | inactive
59 | NC(N)=N/N=C/c1c(Cl)cccc1Cl | inactive

Tested on: not listed separately
Test: Cytometric Cell-Based qHTS for Inhibitors of the mTORC1 Signaling Pathway in MEF (Tsc2-/-, p53-/-) Cells (AID 2660);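 also: percent of cells above a phospho-rpS6 to PI ratio cutoff in each well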
Details: mTORC1 pathway cytometry; series mostly up to 38.3 µM
Procedure, shortened: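 Tsc2-/-, p53-/- MEFs (empty vector) exposed to compound 24 h at 37 C, fixed, stained with Alexa-488 anti-phospho-rpS6 Ser235/236 and propidium iodide. Acumen laser scanning; phospho-S6/PI ratio thresholded against 7.5 nM rapamycin, reported as % positive cells.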

Row | SMILES | outcome
60 | O=C(O)c1nn(Cc2ccc(Cl)cc2Cl)c2ccccc12 | inactive
61 | COC(=O)C1=CCCN(C)C1 | inactive
62 | COc1ccc(C(=O)N2CCCC2=O)cc1 | inactive
63 | NC(=O)CN1CCCC1=O | inactive

Tested on: not listed separately
Test: High Content Imaging Cell-Based qHTS for Inhibitors of the mTORC1 Signaling Pathway in MEF (Tsc2-/-, p53-/-) Cells (AID 2666);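 also: percent of cells scored positive for phospho-rpS6 Ser235/236 immunostaining by imaging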
Details: at 38.3 µM (top of the series)
Procedure, shortened: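 MEF Tsc2-/- p53-/- (empty vector), DMEM/10% FBS; cpd 24 h 37 °C; PFA fix, Alexa-488 p-rpS6 S235/236 Ab, Hoechst; imaged; rapamycin-defined inhibition; % positive cells/well.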

Row | SMILES | outcome
64 | O=C(O)c1nn(Cc2ccc(Cl)cc2Cl)c2ccccc12 | inactive
65 | COC(=O)C1=CCCN(C)C1 | inactive
66 | COc1ccc(C(=O)N2CCCC2=O)cc1 | inactive
67 | NC(=O)CN1CCCC1=O | inactive

Tested on: not listed separately
Test: High Content Imaging Cell-Based qHTS for Inhibitors of the mTORC1 Signaling Pathway in MEF Cells (AID 2667);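 also: Tsc2-/- p53-/- MEFs stably re-expressing wild-type Tsc2 exposed 24 h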
Details: series mostly up to 38.3 µM
Procedure, shortened: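 Read-out is the share of phospho-rpS6-positive cells per well, from Hoechst-normalized Alexa-488 Ser235/236 staining imaged on IN Cell. Cells: WT Tsc2-expressing Tsc2-/-, p53-/- MEFs exposed to compound for 24 hrs.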

Row | SMILES | outcome
68 | O=C(O)c1nn(Cc2ccc(Cl)cc2Cl)c2ccccc12 | inactive
69 | COC(=O)C1=CCCN(C)C1 | inactive
70 | COc1ccc(C(=O)N2CCCC2=O)cc1 | inactive
71 | NC(=O)CN1CCCC1=O | inactive
